The record followed here is PubChem BioAssay AID463173 (ICCB-Longwood Screening Facility, Harvard Medical School, 2010).

The campaign covered roughly 52,000 compounds. About 1,700 (3.3%) were called active. Rule as the data show it: active = survival mostly below about 52% (no sharp cut-off); inactive = mostly above about 56%. The full list was thinned out, with actives kept by preference.

This assay concerns Wild type. Nature of the assay: S. aureus survival, RN4220 and DeltatarO strains – OD600, teichoic acid synthesis inhibitors, primary screen (AID 463173). The following applies: S. aureus RN4220 wild type/DeltatarO growth, OD600, 18 h, stronger effect = lower value, screened at 18.75 µg/mL (by protocol).
Turning to `Cc1ccc(NC(=O)C2CCCN2S(=O)(=O)c2ccc3c(c2)CCCC(=O)N3)cc1Cl` (stereo not given), the survival is 113% (inactive).

Take `CN(CCCNC(=O)c1cc2c(Cl)nc3ccccc3c2s1)Cc1ccccc1`: the survival is 45% (inactive). The value for `COc1ccc(-c2nn3c(-c4ccc(OC)cc4)nnc3c3ccccc23)cc1` was 73% (inactive). The result for `CCOc1ccc(NC(=O)Cn2nc(Cc3ccncc3)c3ccccc3c2=O)cc1` reads 108% (inactive). The value for `CC(=O)c1ccc(N2CCN(C(=O)C3CCN(S(=O)(=O)c4c(C)noc4/C=C/c4ccc(C)cc4)CC3)CC2)cc1` was 127% (inactive); that for `O=C(Cn1c(=O)n(Cc2ccc(C(=O)NCc3ccc4c(c3)OCO4)cc2)c(=O)c2ccccc21)Nc1ccc(F)cc1F` was 111% (inactive).

For `COC(=O)c1c(NC(=O)CCCOc2ccc(C)cc2)sc2c1CCCC2`, the survival was 3% (active). The result for `CCc1cccc(C)c1NC(=O)c1cc(S(=O)(=O)N2CCN(c3ccccc3)CC2)ccc1F` reads 73% (inactive); that for `Cc1ccc(OCc2nc3ccccc3n2CCOc2ccc(Cl)cc2)cc1`, 26% (active); that for `O=C(C1c2ccccc2Oc2ccccc21)N1CCCCC1`, 103% (inactive). With `O=C(Nc1ccc(F)c(F)c1)C1CCCN1S(=O)(=O)c1cccc2nsnc12` (stereo not given), the survival was 77% (inactive).

In the case of `NS(=O)(=O)c1cccc(S(N)(=O)=O)c1`, the survival was 117% (inactive). The result for `COc1ccc(Cn2c(SCc3ccc(C(=O)NCc4ccccc4F)cc3)nc3cccnc32)cc1` reads 67% (inactive); that for `Cc1ccc(N2CC(NC(=O)CCc3ccccc3)CC2=O)cc1` (stereo not given), -3% (active); that for `COc1cc(OC)c(NC(=O)c2c(C)oc3nc(C)nc(N4CCOCC4)c23)cc1Cl`, 81% (inactive). The result for `COc1ccccc1NC(=O)COC(=O)CC(C)(C)CC1=NS(=O)(=O)c2ccccc2N1` reads -3% (active); that for `CCOc1ccccc1NC(=O)COC(=O)CC(C)(C)CC1=NS(=O)(=O)c2ccccc2N1`, 63% (inactive).

For `CCc1ccc(NC(=O)Cn2c(=O)n(CCCCC(=O)NCc3ccccc3Cl)c(=O)c3ccccc32)cc1`, the survival was 90% (inactive). In the case of `Cc1c(C(=O)N2CCC(C)CC2)c(S(=O)(=O)NCc2ccc(Br)cc2)c(C)n1C`, the survival was 80% (inactive).

On to `COc1ccc(-c2cc(OC(=O)c3cccc(Cl)c3)c3c(C)oc(C)c3c(=O)c2)cc1OC`, for which the survival is 76% (inactive).

On to `O=C(NCc1ccccn1)c1cc2n(n1)C(C(F)(F)F)CC(c1ccco1)N2` (stereo not given), for which the survival is 108% (inactive). The value for `Cc1c2cnn(CC(=O)O)c(=O)c2c(C)n1Cc1cccc(Cl)c1` was 80% (inactive); that for `COc1cc(OC)c(Nc2nc3ccccc3nc2-n2nc(C)cc2C)cc1Cl` was 80% (inactive). Consider `CCc1ccc(NC(=O)CCn2cnc3ccccc3c2=O)cc1`, for which the survival was 72% (inactive).

In the case of `COc1cccc(CNC(=O)C2CCN(c3ncccn3)CC2)c1`, the survival is 102% (inactive).

Take `Cc1ccc(C)c2sc(N3CCN(C(=O)c4ccco4)CC3)nc12`: the survival was 159% (inactive). The value for `COC(=O)c1c(NC(=O)C(C)Oc2ccc(Cl)cc2Cl)sc2c1CCCC2` (stereo not given) was 57% (inactive); that for `O=C(c1ccccc1)N(Cc1ccco1)Cc1cccs1` was 82% (inactive). `Cc1cc(=O)n(Cc2cccc(Cl)c2)c2c1c(C)nn2C`: the survival was 66% (inactive). The result for `CCOc1ccc(N2CC(c3nc4ccccc4n3CCC3CCCCC3)CC2=O)cc1` (stereo not given) reads 29% (inactive); that for `COc1ccccc1CNc1nc2ccccc2c2nc(-c3cccnc3)nn12`, 67% (inactive); that for `CCCN1C(=O)C(O)(CC(=O)c2ccc(C(C)C)cc2)c2ccccc21` (stereo not given), 129% (inactive). The value for `COC(=O)c1cccc(NC(=O)c2nsc3ccccc23)c1` was 0% (active); that for `Cc1cccc(CCNC(=O)CN(c2ccc(C(C)C)cc2)S(=O)(=O)c2c(C)nn(C)c2C)c1` was 87% (inactive).

As to `COc1cccc(C2C=C(c3ccccc3)Nc3c(C(=O)Nc4ccccc4)cnn32)c1OC` (stereo not given), the survival was 64% (inactive).

`N#Cc1ccccc1Cn1c(SCC(=O)NCc2ccccc2)nc2ccccc21`: the survival was 75% (inactive). The value for `CN(C)CCNC(=O)C(=O)NCC(c1ccc2c(c1)OCO2)N1CCOCC1` (stereo not given) was 73% (inactive). The result for `CCOC(=O)c1cnc2c(OC)cccc2c1Nc1cccc(O)c1` reads 73% (inactive); that for `Cc1ccccc1Cn1nnc2sc3c(c2c1=O)CCCC3`, 0% (active).

On to `Cc1ccccc1SCC(=O)O`, for which the survival is 106% (inactive). The value for `COCCn1c(=S)[nH]c2ccccc2c1=O` was 105% (inactive); that for `Cc1ccnc(NCc2cccc3ccccc23)c1` was 115% (inactive); that for `Clc1ccc(N2CCN(c3ncnc4c3nc3n4CCCC3)CC2)cc1` was 73% (inactive).

Regarding `C=CCn1c(SC(C)C)nc2sc3c(c2c1=O)CCCC3`, the survival was 108% (inactive).

With `Cc1ccc(C(=O)N2CCC(C)CC2)cc1NC(=O)c1nsc2ccccc12`, the survival was 80% (inactive). The value for `COc1ccc(-c2[nH]c(-c3ccc(O)cc3)nc2-c2ccccc2)cc1` was 0% (active). The value for `Cc1cc2c(cc1S(=O)(=O)N(C)CC(=O)Nc1ccc(C#N)cc1)OCC(=O)N2` was 64% (inactive).

On to `O=C(CC1(O)C(=O)N(CCc2ccccc2)c2ccc(Br)cc21)c1ccccc1O` (stereo not given), for which the survival was 6% (active). The value for `Cc1cc(C)c(NC(=O)Cn2c(=O)n(CCC(=O)N3CCc4ccccc4C3)c(=O)c3ccccc32)c(C)c1` was 83% (inactive); that for `Cc1ccc(-c2cc(C(=O)Nc3c(C(=O)c4ccc(C)c(F)c4)oc4ccccc34)no2)cc1` was 93% (inactive). Turning to `O=C(c1cnc2c(c1)COc1ccccc1-2)c1ccccc1O`, the survival is 5% (active). For `Cc1ccc2[nH]c3c(=O)n(CC(=O)NC(C)C)ncc3c2c1`, the survival was 1% (active). The result for `Cc1ccc2oc(=O)n(CCCOc3ccc(Cl)cc3)c2c1` reads -9% (active). The result for `O=C1CC(CSc2nnnn2-c2ccccc2)=NN1` reads 128% (inactive). The result for `CN(C)c1ccc(CNC(=O)C2CCN(S(=O)(=O)c3cn(C)cn3)CC2)cc1` reads -2% (active); that for `O=C(Nc1cccc(C(F)(F)F)c1)Nc1cccs1`, 4% (active).

As to `Cc1ccccc1CNC(=O)Cc1csc2ccccc12`, the survival was 94% (inactive). Regarding `CN(C)S(=O)(=O)Nc1ccc(-c2cn3ccsc3n2)cc1`, the survival was 14% (active).

Regarding `CCN(C(=O)CSc1nc(-c2ccccc2)no1)c1cccc(C)c1`, the survival is -2% (active).

Regarding `CCCC(=O)C1=C(c2ccc(C)cc2)N(C(=O)CCC)n2cnnc2S1`, the survival was 134% (inactive).

In the case of `CCC(=O)C1=C(c2cccc([N+](=O)[O-])c2)N(C(=O)CC)n2c(nnc2C2CCCCC2)S1`, the survival is 63% (inactive). The value for `O=C(O)/C(=C/C(=O)c1ccccc1)Nc1ccccc1` was 100% (inactive); that for `C=CCN1C2=NCCCN2c2ccccc21` was 113% (inactive).

With `Cc1cc2c(cc1S(=O)(=O)NCc1ccc(F)cc1)OCC(=O)N2`, the survival is 82% (inactive).

Take `CCOc1cc(C(=O)N2CCn3c4c(c5cc(C)ccc53)CCCC42)cc(OCC)c1OCC` (stereo not given): the survival was 67% (inactive). The value for `CS(=O)(=O)c1ccccc1-c1nnc(NC(=O)c2ccc3c(c2)OCCO3)o1` was -6% (active).

As to `CCc1ccccc1NC(=O)CCCN1C(=O)CCn2nc(-c3cn(C)c4ccccc34)cc21`, the survival is 134% (inactive). Consider `Cc1ccc2c(c1)c1c3n2CCN(C(=O)c2ccc(C(F)(F)F)cc2)C3CCC1` (stereo not given), for which the survival was 49% (inactive). The value for `CSc1ccc(CCNC(=O)c2ccc3c(c2)c(C)c(C)n3Cc2ccc(F)cc2)cc1` was 70% (inactive); that for `CCOC(=O)c1c(S(=O)(=O)NCC(=O)Nc2cc(C)ccc2C)c(C)n(C)c1C` was 66% (inactive). As for `CCc1ccc(-c2nc(CSCC(=O)NCc3ccc(C)cc3)c(C)o2)cc1`, the survival is 0% (active). The result for `COc1ccc(Br)cc1C(=O)Nc1cccc2ccc(C)nc12` reads 63% (inactive); that for `Cc1nc2nc[nH]n2c(=O)c1NS(=O)(=O)c1ccc(Br)cc1`, 84% (inactive). The value for `Cc1cccc(Cn2c(CN3CCC(C(=O)NCCc4ccccc4)CC3)cc3ccccc32)c1` was 128% (inactive); that for `CCOc1ccccc1N(C)C(=O)c1c2c(nc3ccccc13)C(=O)N(C1CCCCC1)C2` was 90% (inactive).

Consider `COc1ccc(C(=O)NNc2ncnc3c2cnn3-c2ccc(C)c(Cl)c2)cc1`, for which the survival was 73% (inactive).

On to `COc1ccc(Cl)cc1NC(=O)Cn1c(=O)n(Cc2ccco2)c(=O)c2ccc(C(=O)NC3CCCC3)cc21`, for which the survival was 87% (inactive). With `Cc1ccc(C)c(NC(=O)N2CCN(C(=O)c3nsc4ccccc34)CC2)c1`, the survival was 69% (inactive). The result for `COCCn1c(C)nnc1SCC1CCCO1` (stereo not given) reads 127% (inactive); that for `CC(C)OCCCNC(=O)c1ccc(Cn2c(=O)c3cccn3c3cccnc32)cc1`, 111% (inactive).

On to `Cc1cccc(NC(=O)CCn2nc(C)c3c(C)n(-c4ccccc4)nc3c2=O)c1C`, for which the survival is 65% (inactive). The result for `Cc1ccc(CN(C(=O)COc2cc(C)c(Cl)c(C)c2)c2ccccn2)o1` reads 78% (inactive). For the compound `CC(C(=O)NCC1CCCO1)N(C(=O)c1snc(C(N)=O)c1N)c1cccc(F)c1` (stereo not given), the survival is 101% (inactive). For `Clc1cccc(C2=NC(c3cccs3)=Nc3ccc(Br)cc3N2)c1`, the survival was 79% (inactive).

Consider `CCN(CC)C(=O)Cn1c(SCC(=O)Nc2ccc(C)c(C)c2)nc2ccccc21`, for which the survival was 133% (inactive).
